The source of these data is PubChem BioAssay (Tox21).

Assay [1] can be described thus: qHTS assay for small molecule agonists of the p53 signaling pathway (AID 651631; calls by dose curve; note: nearly all actives have a fitted effect of over 15% in size; note: potency is the fitted concentration of half-maximal effect). A digest of the protocol:
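Beta-lactamase reporter activity under p53 response elements was quantified in HCT-116 cells by FRET fluorescence, following 16 h incubation with test compounds at 37 °C and 2 h substrate development at room temperature.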
Background: qHTS replaces the single test concentration by a dilution series.

A short description of assay [2]: qHTS assay for small molecules that induce genotoxicity in human embryonic kidney cells expressing luciferase-tagged ATAD5 (AID 651632). Note: nearly all actives have a fitted effect of over 15% in size. Note: potency is the fitted concentration of half-maximal effect. A digest of the protocol: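 DMSO vehicle served as the control. HEK293T reporter cells, 16 hr at 37C, then 30 min Amplite at room temperature; ATAD5 induction is measured as luciferase activity.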
Assay [3] in a line: qHTS assay for small molecule agonists of the p53 signaling pathway - cell viability (AID 651633; calls by dose curve; note: nearly all actives have a fitted effect of over 30% in size; note: potency is the fitted concentration of half-maximal effect). An outline of the steps:
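p53RE-bla cells were treated with compound for 16 hours at 37 C. Cytotoxicity was then measured as CellTiter-Glo luminescence after 30 min at room temperature.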

A short description of assay [4]: qHTS assay for small molecules that induce genotoxicity in human embryonic kidney cells expressing luciferase-tagged ATAD5 - cell viability (AID 651634; calls by dose curve; note: nearly all actives have a fitted effect of over 25% in size; note: potency is the fitted concentration of half-maximal effect). An outline of the steps:
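Here HEK293T cells with the ATAD5 luciferase reporter are incubated with test compounds for 15.5 hr, and cytotoxicity is then gauged by measuring protease activity in live cells using fluorescence.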

The nature of assay [5]: qHTS assay for small molecule disruptors of the mitochondrial membrane potential - cell viability (AID 720634; calls by dose curve;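 note: human HepG2 liver cancer cells; series mostly up to about 83 µM; nearly all actives have a fitted effect of over 20% in size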). A digest of the protocol: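 Viability of HepG2 cells is scored from ATP content by luminescence; cells are exposed to compound for 1 hr at 37 C and 5% CO2, then dosed with m-MPI dye before the CellTiter-Glo reagent.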
A short description of assay [6]: qHTS assay for small molecule disruptors of the mitochondrial membrane potential (AID 720635). Note: potency is the fitted concentration of half-maximal effect. An outline of the steps: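 HepG2 cells exposed to compound 1 hr at 37C, then Mito-MPS dye 30 min. Ratio read of aggregate (540/590 nm) versus monomer (490/535 nm) fluorescence.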
Assay [7] is described as follows: qHTS assay to test for compound auto fluorescence at 590 nm (red) in HepG2 cells (AID 720674). A digest of the protocol: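 Seeding: 2,000 HepG2 cells/well, MEM/10% FBS, overnight 37 C. Dosing: compound vs DMSO. Incubation: 1 hr, 37 C, 5% CO2. Read: fluorescence 540 ex/590 em, Rose Bengal sodium as red reference.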
A short description of assay [8]: qHTS assay to test for compound auto fluorescence at 535 nm (green) in HepG2 cells (AID 720675).
Assay [9] in a line: qHTS assay to test for compound auto fluorescence at 460 nm (blue) in HEK293 cells (AID 720678). An outline of the steps: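 Measured: blue fluorescence (Ex 405/Em 460 nm) of compound-treated HEK293 cells, incubated overnight at 37C with 5% CO2 and scaled to triamterene equivalents.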
Assay [10] can be described thus: qHTS assay to test for compound auto fluorescence at 590 nm (red) in HEK293 cells (AID 720679). An outline of the steps:
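Using HEK293 cells at 2,000 per well, the screen added 23 nL of each compound after cell attachment and incubated overnight (37C, 5% CO2). The plate reader then captured red-label fluorescence, Ex/Em 540/590nm.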

A short description of assay [11]: qHTS assay to test for compound auto fluorescence at 535 nm (green) in HEK293 cells (AID 720680).
Assay [12] in a line: qHTS assay to test for compound auto fluorescence at 460 nm (blue) in HEK293 cell free culture (AID 720681). A digest of the protocol:
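Compounds were added to cell-free DMEM with 10% FBS and fluorescence read directly. The blue channel used 405 nm excitation and 460 nm emission, with triamterene as the reference fluorophore.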

A short description of assay [13]: qHTS assay to test for compound auto fluorescence at 535 nm (green) in HEK293 cell free culture (AID 720682). A digest of the protocol:
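Each library compound, or DMSO control, is added by pintool to medium alone, comprising DMEM and 10% FBS. Emission at 535 nm following 485 nm excitation is quantified against fluorescein.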

A short description of assay [14]: qHTS assay to test for compound auto fluorescence at 590 nm (red) in HEK293 cell free culture (AID 720683). An outline of the steps: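 Cell-free wells of DMEM with 10% FBS received compound, and intrinsic fluorescence was read at excitation/emission 540/590 nm. Values expressed as equivalence to Rose Bengal sodium.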
Assay [15] is described as follows: qHTS assay to test for compound auto fluorescence at 590 nm (red) in HepG2 cell free culture (AID 720684). A digest of the protocol: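 Rose Bengal sodium served as the reference for red signal. Test compounds were dispensed into serum-containing MEM (10% FBS) without cells, and plates were read at 540/590 nm.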
A short description of assay [16]: qHTS assay to test for compound auto fluorescence at 460 nm (blue) in HepG2 cell free culture (AID 720685). An outline of the steps:
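Cell-free plates of MEM plus 10% FBS received 23 nL compound or DMSO vehicle; blue-channel (405/460 nm) intensity scored against triamterene as reference fluorophore.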

Assay [17] is described as follows: qHTS assay to test for compound auto fluorescence at 535 nm (green) in HepG2 cell free culture (AID 720686).
The nature of assay [18]: qHTS assay to test for compound auto fluorescence at 460 nm (blue) in HepG2 cells (AID 720687). An outline of the steps:
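HepG2 cells in MEM with 10% FBS, attached overnight at 37 C, were exposed to compound or DMSO for 1 hr at 37 C, 5% CO2. Blue fluorescence was read at 405/460 nm, with triamterene as reference fluorophore.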

Assay [19] addresses Glucocorticoid receptor (Homo sapiens) (UniProt P04150). The assay can be described thus: qHTS assay to identify small molecule agonists of the glucocorticoid receptor (GR) signaling pathway (AID 720691; active = well fitted activation curve with a large enough effect in the signal ratio in the repeat runs, not every such curve was filed as active; the % refers to the signal ratio). An outline of the steps: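 Compounds in DMSO, alongside positive controls, were added to GR-bla HeLa reporter cells and incubated 18 h at 37 C; GRE-driven beta-lactamase was detected by fluorescence after 2 h with FRET substrate at room temperature.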

Assay [20] shares this target. The assay can be described thus: qHTS assay to identify small molecule antagonists of the glucocorticoid receptor (GR) signaling pathway (AID 720692; active = well fitted inhibition curve with a large enough effect in the signal ratio in the repeat runs, not every such curve was filed as active; the % refers to the signal ratio). A digest of the protocol: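 In a 1536-well cell format, compounds were added 4 h after seeding GR-bla HeLa cells, together with dexamethasone at 5 nM final; reporter activity was measured by FRET-substrate fluorescence following 18 h at 37 C.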

Where “and” joins values, the source holds several entries; their conditions need not be identical. Equal values may be shown once. Values without a mark were called inactive. Records with an inconclusive call do not appear. Calls of active or inactive are those of the source. Unless noted, calls come from the whole dose curve; as a rule, active = well fitted curve in the direction sought with a large enough effect in the repeat runs; inconclusive = weak or mixed curves; inactive = no such curve, though single readings can be large; an effect the other way counts as inactive or inconclusive.

Sequence of Glucocorticoid receptor (Homo sapiens) (P04150 whole entry, looked up): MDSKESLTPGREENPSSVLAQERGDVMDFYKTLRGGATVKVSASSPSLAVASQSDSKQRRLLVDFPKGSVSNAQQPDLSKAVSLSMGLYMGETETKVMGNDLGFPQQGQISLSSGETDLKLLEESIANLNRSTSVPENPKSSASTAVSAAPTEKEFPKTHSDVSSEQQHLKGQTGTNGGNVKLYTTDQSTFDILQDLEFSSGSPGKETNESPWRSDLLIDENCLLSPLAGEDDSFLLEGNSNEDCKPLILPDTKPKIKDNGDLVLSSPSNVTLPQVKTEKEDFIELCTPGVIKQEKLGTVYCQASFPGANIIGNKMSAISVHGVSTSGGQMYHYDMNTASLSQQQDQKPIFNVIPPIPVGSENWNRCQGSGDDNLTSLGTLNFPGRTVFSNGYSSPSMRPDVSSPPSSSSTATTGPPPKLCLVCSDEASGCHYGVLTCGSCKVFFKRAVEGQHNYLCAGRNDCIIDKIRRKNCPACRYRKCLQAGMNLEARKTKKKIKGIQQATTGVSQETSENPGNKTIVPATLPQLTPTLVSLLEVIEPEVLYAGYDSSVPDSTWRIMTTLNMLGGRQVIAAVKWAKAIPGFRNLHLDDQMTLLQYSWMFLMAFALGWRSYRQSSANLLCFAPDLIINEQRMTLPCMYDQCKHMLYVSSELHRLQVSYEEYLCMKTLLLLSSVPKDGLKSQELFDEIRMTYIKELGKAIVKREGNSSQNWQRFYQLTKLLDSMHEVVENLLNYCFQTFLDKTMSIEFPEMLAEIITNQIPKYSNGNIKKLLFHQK

Consider `CN(C)[C@@H]1C(=O)C(C(N)=O)=C(O)[C@@]2(O)C(=O)C3=C(O)c4c(O)ccc(Cl)c4[C@@](C)(O)[C@H]3C[C@@H]12`, for which the Potency entry in [1], in [2], in assay [3], in [4], in [5] and in assay [6] was “inactive” each time. In addition, the Potency entry in assay [9], in [12], in assay [16], in assay [18] and in [19] was “inactive” each time. Also, the molecule was classed as inactive in [7], in assay [8], in [10], in assay [11], in assay [13] and in assay [14]. Moreover, the molecule was called inactive in assay [15] and in assay [17].
Turning to `CC(c1ccc(O)cc1)c1ccc(O)cc1`, the Potency result in [1], in assay [2], in [3], in [4], in assay [5] and in [9] was “inactive” throughout. The Potency entry in assay [12], in [16], in assay [18] and in assay [20] was “inactive” throughout. Also, the Potency in assay [6] was 25.6 µM (active). Besides, the result in [7], in assay [8], in [10], in assay [11], in assay [13] and in assay [14] was inactive. Moreover, the result in assay [15] and in assay [17] was inactive.
Turning to `O=C(O)c1cc[c]([Hg][Cl])cc1`, in assay [1], the Potency was 61.1 µM (active). For the same molecule, the Potency result in assay [5], in [9], in [12], in assay [16], in [18] and in assay [20] was “inactive” in each case. The molecule was called inactive in assay [7], in [8], in [10], in assay [11], in [13] and in [14]. In addition, the result in assay [15] and in [17] was inactive.
With `O=CC(Br)(Br)Br`, the Potency in assay [1] is 13.6 µM (active); in assay [2], 9.66 µM (active); in assay [4], 30.5 µM (active); in assay [6], 30.5 µM (active). In addition, the Potency entry in [3], in assay [9], in [12] and in [18] was “inactive” throughout. In addition, the molecule was classed as inactive in assay [7], in assay [8], in assay [10], in assay [11], in [13] and in [14]. For the same molecule, in [17], the outcome was inactive.
Consider `CC(Cc1ccc(C(C)(C)C)cc1)CN1C[C@@H](C)O[C@@H](C)C1` (stereo not given in full), for which the Potency result in [2], in assay [3], in assay [4], in assay [5], in assay [9] and in assay [12] was “inactive” throughout. The Potency entry in [16], in [18], in [19] and in assay [20] was “inactive” in each case. For the same molecule, in assay [6], the Potency was 61.1 µM (active). Further, the molecule was classed as inactive in [7], in [8], in assay [10], in assay [11], in assay [13] and in assay [14]. Further, the outcome in [15] and in assay [17] was inactive.
On to `N#CNC#N`, for which the Potency result in [1], in assay [3], in assay [4], in [5], in assay [9] and in assay [12] was “inactive” throughout. Further, the Potency result in [16], in assay [18] and in [20] was “inactive” each time. The call in assay [7], in assay [8], in assay [10], in assay [11], in [13] and in [14] was inactive. Further, the molecule was classed as inactive in [15] and in assay [17].
For the molecule `N#CSCSC#N`, the Potency in assay [1] was 5.57 µM (active) and 10.8 µM (active); in [2] it was 19.8 µM (active) and 30.3 µM (active); in assay [3], 62.5 µM (active) and 60.5 µM (active); in assay [6], 62.5 µM (active) and 48.1 µM (active). Also, the molecule was classed as inactive in assay [7], in [8], in assay [10], in [11], in assay [13] and in assay [14]. Moreover, the outcome in assay [15] and in assay [17] was inactive. Besides, the Potency result in assay [9], in assay [12], in assay [16] and in assay [18] was “inactive” each time.
